Results taken from PubChem BioAssay (Tox21).
Inconclusive results are not listed. The source made the active and inactive calls. Unless noted, calls follow the shape of the dose curve; as a rule, active = well fitted curve in the direction sought with a large enough effect in the repeat runs; inconclusive = weak or mixed curves; inactive = no such curve, though single readings can be large; an effect the other way counts as inactive or inconclusive.

Assays:
[1] = qHTS assay to identify small molecule agonists of the peroxisome proliferator-activated receptor delta (PPARd) signaling pathway - cell viability counter screen (AID 743211); also: % is scaled to controls: 0 for no effect and ±100 for the full control effect; nearly all actives have a fitted effect of over 55% in size
Summary of the method: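 HEK293H PPARd-bla, 3000 cells/well; 5 h preincubation 37C/5% CO2; cpd in DMSO, 17 h 37C; B/G FRET substrate 2 h RT; CellTiter-Glo 30 min RT, luminescence.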

[2] = molecular target: Peroxisome proliferator-activated receptor delta (Homo sapiens) (UniProt Q03181); assay: qHTS assay to identify small molecule agonists of the peroxisome proliferator-activated receptor delta (PPARd) signaling pathway (AID 743212; calls by dose curve; also: % is scaled to controls: 0 for no effect and ±100 for the full control effect)
Chain of Peroxisome proliferator-activated receptor delta (Homo sapiens) (Q03181 whole entry, looked up): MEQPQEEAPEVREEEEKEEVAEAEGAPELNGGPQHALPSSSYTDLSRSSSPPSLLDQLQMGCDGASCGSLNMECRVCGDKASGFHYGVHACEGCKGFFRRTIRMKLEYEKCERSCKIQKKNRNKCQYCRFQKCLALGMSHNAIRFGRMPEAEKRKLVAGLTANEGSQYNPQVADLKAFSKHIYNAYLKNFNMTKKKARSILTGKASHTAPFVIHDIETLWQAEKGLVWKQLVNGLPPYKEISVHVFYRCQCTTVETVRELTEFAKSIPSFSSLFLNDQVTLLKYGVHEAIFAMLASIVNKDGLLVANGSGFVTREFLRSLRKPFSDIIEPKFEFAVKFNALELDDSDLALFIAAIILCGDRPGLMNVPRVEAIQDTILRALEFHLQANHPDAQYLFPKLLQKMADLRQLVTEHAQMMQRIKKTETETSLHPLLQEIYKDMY
Summary of the method: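 Quantitative high-throughput agonist screen in a HEK293H beta-lactamase reporter line under UAS control. Compounds in DMSO, at 37 C. Fluorescence read after 2 h with FRET substrate at room temperature.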

[3] = qHTS assay to identify small molecule antagonists of the peroxisome proliferator-activated receptor delta (PPARd) signaling pathway - cell viability counter screen (AID 743213); also: % is scaled to controls: 0 for no effect and ±100 for the full control effect; nearly all actives have a fitted effect of over 50% in size
Summary of the method: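 HEK293H cells with the PPARd UAS-bla reporter, co-treated 17 h at 37 C with compounds and L165041 (300 nM final), were lysed with CellTiter-Glo. Luminescence indicated viable cell content.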

[4] = molecular target: Peroxisome proliferator-activated receptor delta (Homo sapiens) (UniProt Q03181); assay: qHTS assay to identify small molecule antagonists of the peroxisome proliferator-activated receptor delta (PPARd) signaling pathway (AID 743215; active = well fitted inhibition curve with a large enough effect in the signal ratio in the repeat runs, not every such curve was filed as active; the % refers to the signal ratio;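 also: cells stimulated with agonist L165041 at 300 nM final during compound exposure; series mostly up to about 62 µM; % is scaled to controls: 0 for no effect and ±100 for the full control effect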)
Summary of the method: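 PPARd UAS-bla HEK293H cells were pre-incubated 5 h at 37 C, then given test compounds in DMSO plus agonist L165041 (300 nM final). After 17 h at 37 C, beta-lactamase FRET substrate was added; fluorescence read after 2 h at room temperature.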

[5] = molecular target: Bile acid receptor (Homo sapiens) (UniProt Q96RI1); assay: qHTS assay to identify small molecule antagonists of the farnesoid-X-receptor (FXR) signaling pathway (AID 743217; active = well fitted inhibition curve with a large enough effect in the signal ratio in the repeat runs, not every such curve was filed as active; the % refers to the signal ratio; also: % is scaled to controls: 0 for no effect and ±100 for the full control effect)
Chain of Bile acid receptor (Homo sapiens) (Q96RI1 whole entry, looked up): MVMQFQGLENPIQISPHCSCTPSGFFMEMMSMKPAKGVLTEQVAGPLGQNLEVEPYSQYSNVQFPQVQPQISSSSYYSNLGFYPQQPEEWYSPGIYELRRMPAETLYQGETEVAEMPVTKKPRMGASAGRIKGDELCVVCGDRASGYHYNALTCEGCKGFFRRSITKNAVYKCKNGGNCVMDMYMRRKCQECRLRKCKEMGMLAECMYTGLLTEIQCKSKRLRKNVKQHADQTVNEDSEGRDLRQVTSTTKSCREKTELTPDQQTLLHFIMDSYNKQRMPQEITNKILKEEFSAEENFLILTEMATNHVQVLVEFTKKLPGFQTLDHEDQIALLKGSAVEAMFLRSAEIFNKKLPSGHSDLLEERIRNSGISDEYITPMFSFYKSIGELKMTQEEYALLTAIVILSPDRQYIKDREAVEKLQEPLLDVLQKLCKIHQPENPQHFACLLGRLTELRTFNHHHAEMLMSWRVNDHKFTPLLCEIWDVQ
Summary of the method: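 FXR-UAS-bla HEK 293T cells pre-incubated 5 h at 37 °C, then exposed to compounds with chenodeoxycholic acid (50 uM final) for 16 h at 37 °C. Beta-lactamase reporter read by LiveBLAzer B/G FRET substrate fluorescence after 2 h at room temperature.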

[6] = qHTS assay to identify small molecule agonists of the farnesoid-X-receptor (FXR) signaling pathway - cell viability counter screen (AID 743218); also: % is scaled to controls: 0 for no effect and ±100 for the full control effect; nearly all actives have a fitted effect of over 45% in size
Summary of the method: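 FXR-UAS-bla HEK 293T cells, plated 5 h at 37 C, were exposed to compounds for 16 h at 37 C. CellTiter-Glo was then added to the same wells as the bla readout; luminescence read after 30 min at room temperature.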

[7] = molecular target: Bile acid receptor (Homo sapiens) (UniProt Q96RI1); assay: qHTS assay to identify small molecule agonists of the farnesoid-X-receptor (FXR) signaling pathway (AID 743220; active = well fitted activation curve with a large enough effect in the signal ratio in the repeat runs, not every such curve was filed as active; the % refers to the signal ratio; also: % is scaled to controls: 0 for no effect and ±100 for the full control effect)
Summary of the method: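 Beta-lactamase reporter under UAS control in GeneBLAzer FXR HEK 293T cells (5000/well) measured with LiveBLAzer FRET substrate after 2 h at room temperature. Compound exposure lasted 16 h at 37C.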

[8] = qHTS assay to identify small molecule antagonists of the farnesoid-X-receptor (FXR) signaling pathway - cell viability counter screen (AID 743221; active = well fitted cell-killing curve with a large enough effect in the repeat runs, not every such curve was filed as active; also: % is scaled to controls: 0 for no effect and ±100 for the full control effect; nearly all actives have a fitted effect of over 50% in size)
Summary of the method: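 Luminescence from CellTiter-Glo measures cytotoxicity in GeneBLAzer FXR-UAS-bla HEK 293T cells. Cells were exposed to compounds with 50 uM chenodeoxycholic acid (final) for 16 h at 37 C, in wells also used for the reporter readout.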

[9] = molecular target: Vitamin D3 receptor (Homo sapiens) (UniProt P11473); assay: qHTS assay to identify small molecule antagonists of the vitamin D receptor (VDR) signaling pathway (AID 743223; active = well fitted inhibition curve with a large enough effect in the signal ratio in the repeat runs, not every such curve was filed as active; the % refers to the signal ratio; also: % is scaled to controls: 0 for no effect and ±100 for the full control effect)
Chain of Vitamin D3 receptor (Homo sapiens) (P11473 whole entry, looked up): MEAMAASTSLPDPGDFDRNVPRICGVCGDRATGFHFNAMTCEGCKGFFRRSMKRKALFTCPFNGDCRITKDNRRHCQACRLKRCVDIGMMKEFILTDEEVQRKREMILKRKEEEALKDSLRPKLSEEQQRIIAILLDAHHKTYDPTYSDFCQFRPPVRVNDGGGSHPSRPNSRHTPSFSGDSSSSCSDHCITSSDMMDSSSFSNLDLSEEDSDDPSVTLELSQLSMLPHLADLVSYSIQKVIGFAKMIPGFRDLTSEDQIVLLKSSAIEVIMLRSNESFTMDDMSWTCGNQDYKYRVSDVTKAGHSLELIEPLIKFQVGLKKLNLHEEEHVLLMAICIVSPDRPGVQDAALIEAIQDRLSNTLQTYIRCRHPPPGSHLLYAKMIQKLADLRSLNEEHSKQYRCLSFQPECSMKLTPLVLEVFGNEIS
Summary of the method: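 Antagonist mode uses 1alpha,25-dihydroxyvitamin D3 at 3 nM final as stimulus. VDR-bla cells receive compounds in DMSO, incubate 16 h at 37C, then a beta-lactamase FRET substrate for 2 h at room temperature before fluorescence measurement.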

[10] = qHTS assay to identify small molecule agonists of the vitamin D receptor (VDR) signaling pathway - cell viability counter screen (AID 743224); also: series mostly up to about 63 µM; % is scaled to controls: 0 for no effect and ±100 for the full control effect; nearly all actives have a fitted effect of over 50% in size
Summary of the method: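 VDR-bla cells were preincubated 4 h at 37C/5% CO2, then exposed to compounds for 16 h. After the 2 h room-temperature bla FRET read, CellTiter-Glo was added to the same wells and luminescence read after 30 min.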

[11] = qHTS assay to identify small molecule agonists of the NFkB signaling pathway - cell viability counter screen (AID 1159515; calls by dose curve; also: series mostly up to about 61 µM; % is scaled to controls: 0 for no effect and ±100 for the full control effect; nearly all actives have a fitted effect of over 55% in size)
Summary of the method: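 NFkB-bla ME-180 cells, 2,000/well, were plated overnight at 37 C, 5% CO2, then exposed to compounds in DMSO for 5 hr. After the bla FRET read, CellTiter-Glo was added to the same wells; luminescence was read after 30 min at room temperature.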

[12] = qHTS assay to identify small molecule agonists of the endoplasmic reticulum stress response signaling pathway (AID 1159516; active = well fitted activation curve with a large enough effect in the signal ratio in the repeat runs, not every such curve was filed as active; the % refers to the signal ratio; also: % is scaled to controls: 0 for no effect and ±100 for the full control effect)
Summary of the method: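 CellSensor ESRE-bla HeLa cells, carrying a beta-lactamase reporter driven by the ER stress response element, were plated overnight and exposed to compounds for 5 hr at 37 C. Reporter activity was read as FRET substrate fluorescence after 2 hr at room temperature.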

[13] = qHTS assay to identify small molecule agonists of the endoplasmic reticulum stress response signaling pathway - cell viability counter screen (AID 1159517; calls by dose curve; also: series mostly up to about 61 µM; % is scaled to controls: 0 for no effect and ±100 for the full control effect; nearly all actives have a fitted effect of over 50% in size)
Summary of the method: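 Counter-screen wells were identical to the reporter wells. Cells were plated at 1,500 per well and dosed for 5 hr, then read for luminescence 30 min after CellTiter-Glo addition.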

[14] = qHTS assay to identify small molecule antagonists of the retinoid-related orphan receptor gamma (ROR-gamma) signaling pathway - cell viability counter screen (AID 1159520)
Summary of the method: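 Tet-on ROR gamma CHO cells were given compounds for 2 hr, then doxycycline hyclate at 1 uM final, and incubated 16 hr at 37 C. Viability was measured as ATP content by CellTiter-Glo luminescence.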

[15] = molecular target: Nuclear receptor ROR-gamma (Homo sapiens) (UniProt P51449); assay: qHTS assay to identify small molecule antagonists of the retinoid-related orphan receptor gamma (ROR-gamma) signaling pathway (AID 1159521)
Summary of the method: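 CHO Tet-on RORγ, RORE-luc reporter. Cpd 2 h pre-incubation, then dox hyclate 1 uM final, 16 h, 37 C/5% CO2. ONE-Glo luminescence; decrease = antagonist.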

[16] = qHTS assay to identify small molecule agonists of the AP-1 signaling pathway - cell viability counter screen (AID 1159525; calls by dose curve; also: nearly all actives have a fitted effect of over 55% in size)
Summary of the method: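 AP-1-bla ME-180 cells in Opti-MEM with 0.5% dialyzed FBS, compound exposure 5 h at 37 C in 15-point titration. Viability read in the same wells as ATP content by CellTiter-Glo luminescence, normalised to tetra-n-octylammonium bromide and DMSO controls.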

[17] = qHTS assay to identify small molecule agonists of the AP-1 signaling pathway (AID 1159526; calls by dose curve; also: % is scaled to controls: 0 for no effect and ±100 for the full control effect)
[18] = molecular target: Retinoic acid receptor RXR-alpha (Homo sapiens) (UniProt P19793); assay: qHTS assay to identify small molecule agonists of the RXR signaling pathway (AID 1159527; calls by dose curve; also: % is scaled to controls: 0 for no effect and ±100 for the full control effect; nearly all actives have a fitted effect of over 35% in size)
Chain of Retinoic acid receptor RXR-alpha (Homo sapiens) (P19793 whole entry, looked up): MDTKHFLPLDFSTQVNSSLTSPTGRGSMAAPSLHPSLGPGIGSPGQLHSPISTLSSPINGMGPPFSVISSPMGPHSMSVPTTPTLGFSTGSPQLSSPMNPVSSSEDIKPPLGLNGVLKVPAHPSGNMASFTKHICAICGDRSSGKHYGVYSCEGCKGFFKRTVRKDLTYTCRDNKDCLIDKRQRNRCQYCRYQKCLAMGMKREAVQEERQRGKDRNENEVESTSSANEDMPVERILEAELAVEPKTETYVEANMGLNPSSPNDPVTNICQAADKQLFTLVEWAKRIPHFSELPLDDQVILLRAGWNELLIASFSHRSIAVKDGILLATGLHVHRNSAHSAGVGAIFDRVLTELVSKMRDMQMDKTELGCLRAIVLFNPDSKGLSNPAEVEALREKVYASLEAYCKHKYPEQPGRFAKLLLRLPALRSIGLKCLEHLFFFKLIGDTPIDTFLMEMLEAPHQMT
Summary of the method: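 Read-out: beta-lactamase FRET ratio (405 nm excitation, 460 and 530 nm emission) after 2 hr substrate loading at room temperature. Cells were RXR-alpha-UAS-bla HEK 293T treated with compounds for 16 hr in 2% charcoal-stripped FBS medium.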

[19] = qHTS assay to identify small molecule antagonists of the vitamin D receptor (VDR) signaling pathway - cell viability counter screen (AID 743225)
Summary of the method: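 Read-out: CellTiter-Glo luminescence measured 30 min after reagent addition at room temperature. Cells were VDR-bla HEK 293T exposed 16 h at 37C, 5% CO2, to compound with 3 nM final calcitriol agonist.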

[20] = molecular target: Vitamin D3 receptor (Homo sapiens) (UniProt P11473); assay: qHTS assay to identify small molecule agonists of the vitamin D receptor (VDR) signaling pathway (AID 743222; calls by dose curve; also: % is scaled to controls: 0 for no effect and ±100 for the full control effect)
Summary of the method: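 VDR-bla cells were plated 4 h at 37C/5% CO2, then exposed to compounds in DMSO for 16 h. After LiveBLAzer B/G FRET substrate addition and 2 h at room temperature, beta-lactamase reporter fluorescence was read.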

CCOC(=O)c1ccc(O)cc1
inactive: Potency [1] | Potency [2] | Potency [3] | Potency [4] | Potency [5] | Potency [6] | Potency [7] | Potency [8] | Potency [9] | Potency [10] | Potency [11] | Potency [12] | Potency [13] | Potency [14] | Potency [15] | Potency [16] | outcome [17] | Potency [18]

O=C1CCCCCCCCCCC1
inactive: Potency [1] | Potency [2] | Potency [3] | Potency [4] | Potency [6] | Potency [10] | Potency [19] | Potency [11] | Potency [12] | Potency [13] | Potency [14] | Potency [15] | Potency [16] | outcome [17] | Potency [18]

COCN(COC)c1nc(N(COC)COC)nc(N(COC)COC)n1
inactive: Potency [1] | Potency [2] | Potency [3] | Potency [4] | Potency [5] | Potency [6] | Potency [7] | Potency [8] | outcome [20] | Potency [9] | Potency [10] | Potency [19] | Potency [11] | Potency [12] | Potency [13] | Potency [14] | Potency [15] | Potency [16] | outcome [17] | Potency [18]

CC(=O)c1nccs1
inactive: Potency [1] | Potency [2] | Potency [3] | Potency [4] | Potency [6] | Potency [8] | outcome [20] | Potency [9] | Potency [10] | Potency [11] | Potency [12] | Potency [13] | Potency [14] | Potency [15] | Potency [16] | outcome [17] | Potency [18]

CCOC(=O)CC(=O)OCC
inactive: Potency [1] | Potency [2] | Potency [3] | Potency [4] | Potency [5] | Potency [6] | Potency [7] | outcome [20] | Potency [9] | Potency [10] | Potency [19] | Potency [11] | Potency [12] | Potency [13] | Potency [14] | Potency [15] | Potency [16] | outcome [17] | Potency [18]

CCCCCCCCCCCC(=O)N(C)CC(=O)O
inactive: activity change, negative = cytotoxicity [1] -1.87% [at 5.95 µM] | viability change, negative = cytotoxic [3] -8.19% [at 6.26 µM] | ratio activity, negative = inhibition [4] -7.38% [at 6.26 µM] | Potency [6] | outcome [20] | activity change, negative = inhibition [9] 10.5% [at 6.95 µM] | Potency [10] | Potency [19] | Potency [11] | Potency [12] | Potency [13] | Potency [14] | Potency [15] | Potency [16] | activation [17] -13.8% [at 6.97 µM] | activation [18] 1.89% [at 6.98 µM]

O=C1C(N(CO)C(=O)NCO)N(CO)C(=O)N1CO (stereo not given)
inactive: Potency [1] | Potency [3] | Potency [6] | Potency [9] | Potency [10] | Potency [19] | Potency [11] | Potency [12] | Potency [13] | Potency [14] | Potency [15] | Potency [16] | outcome [17] | Potency [18]

Nc1cccc(N)n1
inactive: Potency [1] | Potency [3] | Potency [4] | Potency [6] | outcome [20] | Potency [9] | Potency [10] | Potency [11] | Potency [12] | Potency [13] | Potency [14] | Potency [15] | Potency [16] | outcome [17] | Potency [18]

O=C(NCC1CCCCN1)c1cc(OCC(F)(F)F)ccc1OCC(F)(F)F (stereo not given)
inactive: Potency [1] | Potency [3] | Potency [6] | Potency [8] | outcome [20] | Potency [9] | Potency [10] | Potency [19] | Potency [11] | Potency [12] | Potency [13] | Potency [14] | Potency [15] | Potency [16] | outcome [17] | Potency [18]
